The values that follow come from PubChem BioAssay (NCATS).

Assay [1] in a line: Cell Viability - LYMP2-022 (AID 987).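 Further: 0% = DMSO alone and full effect = tetraoctylammonium bromide at 92 µM; nearly all actives have a fitted effect of over 55% in size.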 In outline: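 Acute toxicity in a human lymphoblastoid line is scored as decreased intracellular ATP after 24 hr compound treatment at 37 C. ATP is measured by CellTiter-Glo luminescence; curves are fitted with the Hill equation to give AC50.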
Assay [2] in a line: Cell Viability - LYMP2-024 (AID 988).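 Further: plate controls were DMSO only for no effect and 92 µM tetraoctylammonium bromide for full effect; nearly all actives have a fitted effect of over 60% in size.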 In a few lines: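 Acute toxicity is measured as concentration-dependent loss of intracellular ATP in a human lymphoblastoid line treated 24 hours at 37 C. Luciferase luminescence quantifies ATP; AC50 values come from standard Hill-equation modelling.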
Assay [3] in a line: Cell Viability - LYMP2-026 (AID 989).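 Further: cells exposed to compound for 24 h at 37 °C; on the % scale 0 is the no-effect control and ±100 the full control effect; nearly all actives have a fitted effect of over 50% in size.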 In outline: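 Concentration-dependent loss of intracellular ATP in human lymphoblastoid cells after 24 hr at 37 C, quantified by luciferase luminescence. AC50 derived from standard Hill equation.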
Assay [4] can be described thus: Cell Viability - LYMP1-002 - Assay at 24 hr (AID 993). Further: on the % scale 0 is the no-effect control and ±100 the full control effect. In outline:
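qHTS, LYMP1-002 lymphoblastoid, 24 h cpd, 37 C, CellTiter-Glo ATP luminescence; AC50 via Hill eq.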

Assay [5] is described as follows: Cell Viability - LYMP1-002 - Assay at 40 hr (AID 994).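 Further: 0% = DMSO only and full inhibition = 92 µM tetraoctylammonium bromide; nearly all actives have a fitted effect of over 60% in size.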 In a few lines: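 Viability in the human lymphoblastoid line was measured as intracellular ATP via CellTiter-Glo after 40 hr compound exposure. Tetraoctylammonium bromide served as positive control.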
A short description of assay [6]: qHTS Assay for Identification of Small Molecule Inducers of Hypoxia Response (AID 2120; active means well fitted curve in the direction sought with a large enough effect in the signal ratio, with a control signal flat, not every such curve was filed as active; the % refers to the signal ratio; further: 0% is about no effect). In outline:
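Induction of beta-lactamase reporter activity was measured in CellSensor HRE-bla ME-180 cells after 17 h compound treatment at 37 degrees C, using CCF4 substrate and the 460nm/530nm emission ratio to derive AC50 values.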
A general note: Quantitative high-throughput screening tests each substance at several concentrations.

Assay [7] deals with Estrogen receptor (Homo sapiens) (UniProt P03372). Nature of the assay: qHTS assay for small molecule antagonists of estrogen receptor alpha signaling (AID 588513; active means well fitted curve in the direction sought with a large enough effect in the signal ratio, with a control signal flat, not every such curve was filed as active; the % refers to the signal ratio; further: on the % scale 0 is the no-effect control and ±100 the full control effect). In a few lines:
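Antagonist-mode qHTS in ER-alpha-UAS-bla HEK 293 cells: compound titration, 0.5nM estradiol for 18 h, CCF4 fluorescence, Hill-derived IC50.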

Assay [8] has the same target. Description: qHTS assay for small molecule agonists of estrogen receptor alpha signaling (AID 588514; calls by dose curve; further: nearly all actives have a fitted effect of over 70% in size; further: potency means the concentration at half of the fitted maximal effect;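 on activation: 0% = vehicle only and 100% = reference agonist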). In a few lines: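 Reporter-gene assay. […] controls beta-lactamase in HEK 293 GripTite cells; after 18 hrs with compound, CCF4 substrate is added for 2 hrs and fluorescence is read.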
Assay [9] in a line: Cell Viability - LYMP2-020 (AID 986).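 Further: series mostly up to about 92 µM; cells exposed to compound for 24 h at 37 °C; plate controls were DMSO only for no effect and tetraoctylammonium bromide at 92 µM for full effect; nearly all actives have a fitted effect of over 55% in size.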 In a few lines:
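Acute cytotoxicity in a human lymphoblastoid line is scored as a concentration-dependent fall in cellular ATP after 24 hr at 37 C in complete medium. The positive control is tetraoctylammonium bromide, and potency is given as Hill-fit AC50.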

Assay [10] deals with Androgen receptor (Homo sapiens) (UniProt P10275). Description: qHTS assay for small molecule agonists of androgen receptor signaling (AID 588515; active means well fitted curve in the direction sought with a large enough effect in the signal ratio, with a control signal flat; the % refers to the signal ratio; further: on the % scale 0 is the no-effect control and ±100 the full control effect). Particulars: AR-UAS-bla HEK293, beta-lactamase ratio, agonist 16 h; stronger effect = higher value. In a few lines:
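EC50 and efficacy came from Hill fits of titrations (up to 92 uM) normalized to 30 nM R1881 as 100% and DMSO as 0%. Compound exposure was 16 h at 37 C on AR-UAS-bla HEK293 cells, with a 405/460/530 nm CCF4 fluorescence read.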

SMILES strings stand for the structures. A number with no mark means an inactive call. Inconclusive results are not listed. Activity calls are given as the source filed them. Unless noted, the call rests on the fitted dose curve; in most records, active means well fitted cell-killing curve with a large enough effect; inconclusive means small, poorly fitted or top-dose-only effect; inactive means flat fitted curve, though single readings scatter.

Chain of Androgen receptor (Homo sapiens) (P10275 whole entry, looked up): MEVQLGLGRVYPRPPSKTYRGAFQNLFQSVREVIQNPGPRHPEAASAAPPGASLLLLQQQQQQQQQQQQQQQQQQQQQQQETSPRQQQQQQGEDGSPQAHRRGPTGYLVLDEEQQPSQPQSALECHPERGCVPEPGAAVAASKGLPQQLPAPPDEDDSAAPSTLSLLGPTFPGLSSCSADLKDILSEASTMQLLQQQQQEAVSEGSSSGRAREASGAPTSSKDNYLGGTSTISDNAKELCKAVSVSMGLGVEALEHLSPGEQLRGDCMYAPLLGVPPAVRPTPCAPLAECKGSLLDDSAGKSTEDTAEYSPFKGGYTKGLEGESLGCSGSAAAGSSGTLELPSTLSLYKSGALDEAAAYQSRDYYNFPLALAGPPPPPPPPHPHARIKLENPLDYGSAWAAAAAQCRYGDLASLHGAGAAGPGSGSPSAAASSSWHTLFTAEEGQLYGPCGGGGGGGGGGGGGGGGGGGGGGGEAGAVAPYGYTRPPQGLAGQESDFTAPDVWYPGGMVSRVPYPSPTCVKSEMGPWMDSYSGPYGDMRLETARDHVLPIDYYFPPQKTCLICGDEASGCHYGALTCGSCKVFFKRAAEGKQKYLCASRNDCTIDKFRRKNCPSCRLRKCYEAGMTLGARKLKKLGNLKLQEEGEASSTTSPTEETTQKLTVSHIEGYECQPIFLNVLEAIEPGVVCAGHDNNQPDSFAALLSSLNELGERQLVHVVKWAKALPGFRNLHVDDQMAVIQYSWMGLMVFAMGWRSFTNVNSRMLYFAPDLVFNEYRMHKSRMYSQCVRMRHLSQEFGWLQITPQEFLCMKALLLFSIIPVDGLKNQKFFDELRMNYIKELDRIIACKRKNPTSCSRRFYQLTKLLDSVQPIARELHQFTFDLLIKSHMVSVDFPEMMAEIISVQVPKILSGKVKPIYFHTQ
Chain of Estrogen receptor (Homo sapiens) (P03372 whole entry, looked up): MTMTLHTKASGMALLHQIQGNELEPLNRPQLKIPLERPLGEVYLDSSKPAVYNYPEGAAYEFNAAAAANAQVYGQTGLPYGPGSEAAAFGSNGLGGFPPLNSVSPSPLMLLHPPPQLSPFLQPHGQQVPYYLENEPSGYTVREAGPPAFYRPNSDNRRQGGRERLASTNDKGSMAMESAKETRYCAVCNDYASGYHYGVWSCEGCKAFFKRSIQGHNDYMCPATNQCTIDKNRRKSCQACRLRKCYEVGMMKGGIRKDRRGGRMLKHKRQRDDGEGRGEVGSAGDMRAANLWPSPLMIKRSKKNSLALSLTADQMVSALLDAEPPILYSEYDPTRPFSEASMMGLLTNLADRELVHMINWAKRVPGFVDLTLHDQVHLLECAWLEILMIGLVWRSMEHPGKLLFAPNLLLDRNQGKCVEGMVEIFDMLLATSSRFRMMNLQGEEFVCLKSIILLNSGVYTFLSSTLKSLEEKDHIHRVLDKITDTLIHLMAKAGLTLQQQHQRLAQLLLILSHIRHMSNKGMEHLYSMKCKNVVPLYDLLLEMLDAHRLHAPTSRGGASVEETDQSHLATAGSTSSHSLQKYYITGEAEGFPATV

Take `O=Cc1ccc(C(=O)O)cc1`: the Potency result in [1], in [2], in assay [4], in assay [5] and in assay [8] was “inactive” throughout. The compound was classed as inactive in assay [3], in assay [6] and in assay [7].
With `Cc1cc(C)cc([N+](=O)[O-])c1`, the Potency result in [9], in assay [1], in [2], in assay [4], in assay [5] and in assay [8] was “inactive” throughout. Moreover, the outcome in assay [6] and in assay [7] was inactive.
`OC(CCl)CCl`: the Potency entry in assay [1], in assay [2], in [5] and in [8] was “inactive” throughout. Also, the compound was called inactive in [3], in assay [6] and in assay [7].
As for `O=C(O)c1cc(Cl)cc(Cl)c1`, the Potency entry in assay [1], in [2], in assay [4], in assay [5] and in [8] was “inactive” each time. Further, the call in assay [3], in assay [6] and in assay [7] was inactive.
On to `C=Cc1ccccc1C=C`, for which the Potency result in assay [9], in [2], in assay [4], in assay [5] and in assay [8] was “inactive” throughout. Besides, the compound was called inactive in assay [3], in assay [6] and in assay [7].
`Cc1cccc(C)c1`: the Potency entry in [1], in [2], in assay [4], in assay [5] and in assay [8] was “inactive” in each case. Besides, the compound was called inactive in assay [3], in [6] and in assay [7].
On to `NC(=O)c1ccccc1[N+](=O)[O-]`, for which the Potency entry in assay [9], in assay [1], in [2], in assay [5] and in [8] was “inactive” each time. Moreover, the result in [3], in assay [6] and in [7] was inactive.
Turning to `O=c1[nH][nH]c(=O)c2cc([N+](=O)[O-])ccc12`, the Potency result in [9], in assay [1], in [2], in assay [4], in [5] and in assay [8] was “inactive” in each case. The outcome in assay [6] and in [7] was inactive.
For `Nc1cccc(O)c1`, the Potency result in [9], in assay [2], in [5] and in assay [8] was “inactive” throughout. Also, the compound was called inactive in assay [3], in [6] and in [7].
Regarding `CC(C)(c1cc(Br)c(OCC(Br)CBr)c(Br)c1)c1cc(Br)c(OCC(Br)CBr)c(Br)c1` (stereo not given), the Potency entry in [9], in [1], in [2], in [5] and in assay [8] was “inactive” throughout. For the same compound, the result in assay [3], in [6] and in [7] was inactive.
As to `CNC(=O)c1ccccc1`, the Potency entry in assay [1], in assay [2], in assay [4], in assay [5] and in [8] was “inactive” each time. Besides, the compound was called inactive in [6] and in [7].
Turning to `NC(=O)/N=N/C(N)=O`, the Potency result in assay [9], in assay [1], in [5] and in assay [8] was “inactive” in each case. Also, the compound was called inactive in assay [3], in assay [6] and in assay [7].
Take `Oc1cccc(Nc2ccccc2)c1`: the Potency result in [1], in assay [2], in [4] and in assay [5] was “inactive” in each case. Besides, the compound was called inactive in assay [3], in assay [6] and in [7]. Also, the Potency in assay [8] was 25.1 µM (active).
For the compound `Cc1ccc(Br)cc1`, the Potency result in assay [9], in assay [2], in assay [4], in assay [5] and in assay [8] was “inactive” throughout. Moreover, the compound was called inactive in assay [3], in assay [6] and in [7].
For `CC(=O)Nc1ccccc1C`, the Potency entry in [9], in assay [2], in assay [4] and in [8] was “inactive” in each case. Further, the call in assay [3], in assay [6] and in [7] was inactive.
Turning to `ICCc1ccccc1`, the Potency result in assay [9], in [1], in [2], in assay [5] and in [8] was “inactive” each time. For the same compound, the outcome in assay [3], in [6] and in assay [7] was inactive.
Regarding `Cc1ccc(Cl)cc1`, the Potency result in assay [1], in assay [2], in [4] and in assay [8] was “inactive” throughout. The call in [3], in assay [6] and in assay [7] was inactive.
For the compound `O=[N+]([O-])c1cccc(C(F)(F)F)c1`, the Potency entry in assay [9], in [2], in [4], in [5] and in [8] was “inactive” in each case. Further, the compound was classed as inactive in assay [3], in [6] and in assay [7].
For the compound `CC(C)Nc1ccccc1`, the Potency entry in assay [9], in [2], in assay [4], in assay [5] and in [8] was “inactive” in each case. In addition, the outcome in assay [3], in assay [6] and in assay [7] was inactive.
On to `Nc1cccc(C(F)(F)F)c1`, for which the Potency entry in [9], in [1], in [2], in assay [4], in assay [5] and in assay [8] was “inactive” in each case. Also, the compound was called inactive in assay [6] and in [7].
As for `Cc1ccc2ncccc2c1`, the Potency entry in assay [9], in [2], in [4], in assay [5] and in assay [8] was “inactive” throughout. For the same compound, the compound was called inactive in assay [3], in assay [6] and in assay [7].
Regarding `CCCCCCC=O`, the Potency result in [9], in assay [2], in assay [4], in assay [5] and in assay [8] was “inactive” throughout. The call in assay [3], in [6] and in assay [7] was inactive.
For `CCCCCCO`, the Potency entry in [1], in assay [2], in assay [4], in assay [5] and in [8] was “inactive” each time. Also, the result in assay [3], in [6] and in assay [7] was inactive.
As to `C=C(C)C(N)=O`, the Potency entry in assay [9], in assay [1], in assay [2], in assay [4] and in [5] was “inactive” in each case. The outcome in assay [3], in assay [6] and in assay [7] was inactive.
`O=C(Cl)c1ccccc1[N+](=O)[O-]`: the Potency entry in [9], in assay [1], in [2], in assay [4] and in assay [5] was “inactive” in each case. For the same compound, the outcome in assay [3] and in assay [6] was inactive. In assay [10], the activation was 6.98%.
As to `O=C1C=CCCC1`, the Potency result in [2], in [4], in [5] and in assay [8] was “inactive” in each case. Also, the call in assay [3], in assay [6] and in [7] was inactive.
For `CC/C=C1/OC(=O)c2ccccc21`, the Potency result in assay [9], in assay [2], in [4] and in assay [5] was “inactive” each time. The result in assay [3] and in assay [6] was inactive. The activation in assay [10] was 15.6%.
`CCCOCC(C)O` (stereo not given): the Potency entry in assay [9], in assay [1], in assay [2], in assay [4] and in assay [5] was “inactive” in each case. The call in assay [3] and in assay [6] was inactive. Moreover, in assay [10], the activation is -4.67%.
With `CCCCCCCCCCCCOCC1CO1` (stereo not given), the Potency entry in [2], in [5] and in [8] was “inactive” in each case. Further, the compound was called inactive in assay [3], in assay [6] and in assay [7].
Take `Cc1cc(C(=O)O)ccc1[N+](=O)[O-]`: the Potency result in assay [9], in [1], in [2], in assay [4] and in [5] was “inactive” each time. Moreover, the compound was called inactive in assay [3], in assay [6] and in assay [7].
